From PubChem
An excerpt weighted towards active compounds, which were near 5.1% of everything screened.
Tau ThT inhib – qHTS for Inhibitors of Tau Fibril Formation, Thioflavin T Binding; Microtubule-associated protein tau (Homo sapiens), P10636; recombinant tau K18 P301L, heparin-induced fibrillization, ThT fluorescence; Potency, µM (top dose mostly 57.4 µM), most hits filed as inhibitors; 270,000 tested, 2.1% active; AID 1460, 2008; further: nearly all actives have a fitted effect of over 55% in size
Target sequence (P10636 561-689 P618L limits assumed): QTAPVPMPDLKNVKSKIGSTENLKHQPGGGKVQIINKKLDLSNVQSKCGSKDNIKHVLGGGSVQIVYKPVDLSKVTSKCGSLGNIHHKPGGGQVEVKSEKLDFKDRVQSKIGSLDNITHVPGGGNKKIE
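Heparin-induced (20 uM) aggregation of recombinant human K18 P301L tau, 15 uM unlabeled with 0.24 uM labeled, pH 7 acetate buffer, 6 hr at 37 C with compound. Fibrils quantified by 30 uM ThT fluorescence after 1 hr ambient incubation.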
NPSR antagonist – qHTS Assay for Antagonists of the Neuropeptide S Receptor: cAMP Signal Transduction | CHO-NPSR cells, cAMP TR-FRET, antagonist mode | Potency, µM (series often up to 38.3 µM), usual class: inhibitors | 220,000 tested, 1% active | AID 1461, 2008; further: nearly all actives have a fitted effect of over 50% in size
Target sequence (Q6W5P4 whole entry, looked up): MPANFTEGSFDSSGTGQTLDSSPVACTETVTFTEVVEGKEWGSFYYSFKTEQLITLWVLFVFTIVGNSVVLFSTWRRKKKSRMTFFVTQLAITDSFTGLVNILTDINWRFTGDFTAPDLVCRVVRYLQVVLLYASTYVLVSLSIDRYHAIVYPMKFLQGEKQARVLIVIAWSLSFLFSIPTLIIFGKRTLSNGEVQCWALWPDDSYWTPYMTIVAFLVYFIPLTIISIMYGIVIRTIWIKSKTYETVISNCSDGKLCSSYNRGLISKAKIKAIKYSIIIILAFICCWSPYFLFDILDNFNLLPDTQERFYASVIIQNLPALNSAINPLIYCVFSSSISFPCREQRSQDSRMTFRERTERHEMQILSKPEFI
KDM4E inh – qHTS Assay for Inhibitors of Human Jumonji Domain Containing 2E (JMJD2E) | JMJD2E catalytic domain, FDH-coupled NADH fluorescence (FDH is formaldehyde dehydrogenase) | Lysine-specific demethylase 4E (Homo sapiens), B2RXH2 | 230,000 tested, 1.6% active | AID 2147, 2009 | Potency, µM (top dose mostly 57.1 µM), actives largely listed as inhibitors; active means well fitted inhibition curve with a large enough effect, not every such curve was filed as active; inconclusive means small, poorly fitted or top-dose-only effect, or another doubt; inactive means no such curve, though single readings can be large or run the other way; further: nearly all actives have a fitted effect of over 50% in size
Tau FP inhib – qHTS for Inhibitors of Tau Fibril Formation, Fluorescence Polarization. K18 P301L tau heparin fibrillization, Alexa594 FP, 6 h. AID 1468, 2008. 280,000 tested, 0.39% active. Potency, µM (highest dose often 57.7 µM), actives largely listed as inhibitors; further: nearly all actives have a fitted effect of over 55% in size
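Human K18 P301L fragment (15 uM unlabeled plus 0.24 uM Alexa 594-labeled) in 100 mM sodium acetate pH 7 with compound, aggregation induced by 20 uM heparin for 6 hr at 37 C. ThT (30 uM) added for 1 hr, then Alexa 594 FP read.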
PNC assembly inh – High Content Assay for Compounds that inhibit the Assembly of the Perinucleolar Compartment; PC3M PTB-GFP, PNC prevalence imaging, 16 h; active compounds read low; activity change (PNC), negative = inhibition, % at 10 µM; 140,000 tested, 3.1% active; AID 2417, 2010;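 active means readout at or below -70, meaning at least 70% loss of cells showing the perinucleolar compartment, a nuclear body marking cancer cells; inconclusive means readout between -30 and a set limit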
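Compounds are pinned in duplicate onto adhered PC3M cells stably expressing GFP-tagged PTB and incubated 16 h at 37 C. Cells are then fixed, nuclei stained with Hoechst, and PNC-positive cells counted.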
Tau fluor counter – Counterscreen qHTS for Inhibitors of Tau Fibril Formation, Fluorescence Polarization; 280,000 tested, 0.93% active; AID 1463, 2008; tau K18 P301L Alexa594 fluorescence, heparin fibrillization; Potency, µM (highest dose often 57.7 µM); further: nearly all actives have a fitted effect of over 55% in size
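Human tau K18 P301L (15 uM unlabeled, 0.24 uM Alexa 594-labeled) in 100 mM sodium acetate pH 7 with 20 uM heparin, 6 hr at 37 C. ThT 30 uM added, 1 hr ambient; Alexa 594 FP and total fluorescence read at 555/632 nm.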
A number is an active result; n = inactive; u = inconclusive; x = not tested or not shown; [ ] = another dose, or the depositor's remark. Unless noted, the call rests on the fitted dose curve; in most records, active means well fitted curve in the direction sought with a large enough effect; inconclusive means small, poorly fitted or top-dose-only effect, or another doubt; inactive means no such curve, though single readings can be large; an effect the other way counts as inactive or inconclusive.

SMILES	Tau ThT inhib	NPSR antagonist	KDM4E inh	Tau FP inhib	PNC assembly inh	Tau fluor counter
CCOc1ccc(NC(=O)Cn2c(C)cc3ccccc3c2=O)cc1	u	x	x	u	x	n
N#C/C(=N/Nc1ccc(OC(F)(F)F)cc1)C(N)=S	6.31µM	u	n	n	x	u
Cc1ccc(C(=O)CSC2=C(C#N)C(c3ccco3)C3=C(CCCC3=O)N2)cc1 (stereo unspecified)	16µM	n	n	n	n	n
CCN(CC)c1ccc(/C=N/NC(=O)c2ccco2)c(O)c1	u	n	14.1µM	n	x	u
Cc1c(C(=O)OCC2CCCCC2)[nH]c2c1C(=O)CC(c1ccccc1Cl)C2 (stereo unspecified)	n	x	x	n	x	n
CCc1nc2ccccc2c(=O)n1NC(=O)c1c(O)c2ccccc2n(CC)c1=O	n	n	u	n	x	n
COc1ccc(/C=C2\N=C(c3ccccc3)N(c3ccc(C(=O)O)cc3)C2=O)cc1OC	u	13µM	n	n	x	n
COc1ccccc1/C=C/C(=O)N1CCOCC1	n	n	u	n	n	n
O=C1N=C(N2CCCCC2)S/C1=C/C1=Cc2ccccc2OC1	u	n	n	n	x	n
COc1cccc(-c2nc(SCC(=O)Nc3ccc4c(c3)OCCO4)c(-c3ccc(C)cc3)[nH]2)c1	u	x	x	u	x	5.01µM[quencher]
Cc1oc(-c2ccccc2Cl)nc1CSCC(=O)N1CCCC1	n	n	n	n	-108.9	n
COC(=O)[C@@]1(Cc2ccccc2)[C@H]2c3cc(C(=O)N4CCCC4)n(CCc4ccccn4)c3C[C@H]2CN1C(=O)c1ccccc1	n	x	n	n	x	n
CN(C)c1ccc(/C=C/C=C2/SC(=S)N(c3ccccc3)C2=O)cc1	2.5µM	u	n	n	n	0.71µM[fluorescent]
O=C(C1=C(c2ccccc2)C(=O)c2ccccc2C1=O)c1ccccc1	n	u	n	n	n	n
CCN(CC)S(=O)(=O)c1ccc(C(=O)NCCSc2c(-c3ccc(F)cc3)[nH]c3ccccc23)cc1	n	x	x	n	x	4.5µM[quencher]
Cc1cc(Cl)c(S(=O)(=O)NC2CCCCC2)cc1OCC(=O)Nc1nncs1	n	n	n	n	-119	n
Nc1ccc2nn(-c3ccccc3)nc2c1	u	n	u	n	x	u
[O-]/C(=C(\C(=S)Nc1ccc(SC(F)F)cc1)[n+]1cccc(CO)c1)c1ccc(Cl)s1	25.1µM	n	n	n	x	u
CCCC(=O)Nc1cccc(-c2nc3ccccc3o2)c1	n	n	u	n	-107	n
O=C1c2ccc(O)c(O)c2C(=O)c2c(O)ccc(O)c21	1.41µM	x	3.55µM	12.6µM	x	2.51µM[quencher]
CCOC(=O)c1c(C)[nH]c(C=Nc2ccccc2)c1O	u	n	u	n	u	n
O/C(=C\c1ccc2ccccc2n1)c1ccc(O)cc1O	1.78µM	n	n	n	x	u
O=C(Cn1c(=O)n(-c2ccc(F)c(Cl)c2)c(=O)c2sc3ccccc3c21)NC1CCCC1	n	x	x	u	x	n
Cc1[nH]c2ccccc2c1C(c1ccccc1)c1ccc(Cl)s1 (stereo unspecified)	u	x	x	u	x	7.1µM[quencher]
CCc1nn2c(=O)cc(COC(=O)COc3ccc(OC)cc3)nc2s1	n	x	x	n	x	n
SMILES	Tau ThT inhib	NPSR antagonist	KDM4E inh	Tau FP inhib	PNC assembly inh	Tau fluor counter
Cc1[nH]nc2c1C(c1ccco1)C(C#N)=C(N)O2 (stereo unspecified)	n	n	n	n	x	n
COc1ccc(C(=O)Nc2ccccc2C(=O)OCc2cc(=O)n3nc(C4CC4)sc3n2)cc1	n	x	x	n	x	n
Cc1cccc(N=Cc2cc(Br)cc(Cl)c2O)c1	14µM	n	n	n	x	n
COc1ccc(OC)c(NC(=O)Cn2cnc3sc(C)c(S(=O)(=O)N4CCN(c5ccccc5OC)CC4)c3c2=O)c1	n	x	x	n	x	u
COc1ccc(C(C)NC(=O)CN(c2cc(OC)ccc2OC)S(=O)(=O)c2ccccc2)cc1 (stereo unspecified)	u	x	x	n	x	n
CN1CCN(c2ccc(NC(=O)c3cccc(OCc4ccccc4)c3)cc2)CC1	u	n	n	u	n	14.1µM[quencher]
CCOc1ccc(N(C)S(=O)(=O)c2ccc(C)c(C(=O)OCC(=O)c3c[nH]c4ccccc34)c2)cc1	n	n	n	8.9µM	x	u
Oc1ccc(/C=C/c2nc(-c3ccccc3O)n(-c3ccccc3)n2)cc1	u	u	u	u	n	32µM[quencher]
CC(C)=CCC/C(C)=C/CO/N=C1/[C@H]2O[C@@H]2[C@@H](O)[C@H]2[C@H]1CCn1c(=O)n(-c3ccccc3)c(=O)n12	n[11.5 µM]	x	x	n[11.6 µM]	x	n[11.6 µM]
COc1ccc2c(c1)O[C@@H](c1ccc3c(c1)OCO3)[C@H](OC(=O)NS(=O)(=O)c1ccc(C)cc1)C2=O	n	x	n	n	x	n
CCOc1ccc(-n2c(Cc3cc(=O)[nH]c(=O)[nH]3)nnc2SCC(N)=O)cc1	n	n	u	n	-83.5	n
Cc1cn2c(nc1=O)OC1C(O)C(COC(=O)c3ccccc3)OC12 (stereo unspecified)	n	n	n	n	n	n
COc1cccc(NC(=O)CSC2=Nc3ccccc3C3=NC(CC(=O)NCc4ccc5c(c4)OCO5)C(=O)N23)c1 (stereo unspecified)	u	x	x	u	x	n
CCN(Cc1ccccc1)c1ccc(/C=N/NS(=O)(=O)c2cccc([N+](=O)[O-])c2)cc1	u	n	u	n	n	7.9µM[quencher]
Cc1cccc(N2CCN(C(=O)CCNS(=O)(=O)c3ccc4c(c3)CCN4C(=O)C3CC3)CC2C)c1 (stereo unspecified)	u	x	x	n	x	n
CCCCN1C(=O)CC(C(=O)O)C1c1ccc(OC)cc1 (stereo unspecified)	n	n	n	n	n	n
Cc1ccc(CN(C(=O)c2ccccc2F)c2ccccn2)o1	n	x	x	n	x	n
Cc1cn(S(=O)(=O)c2ccc(Br)c3ccccc23)cn1	n	1µM	n	n	u	n
CCSc1nnc2c(Cl)cc(Cl)cn12	n	n	n	n	n	n
COc1ccc(/C=C2/N=C3CCCCCN3C2=O)cc1OC	n	n	n	n	n	n
CCn1c(C)nc2cc(C(=O)N=Nc3c(O)[nH]c4ccccc34)ccc21	u	n	n	n	-93	n
Cc1ccccc1NC(=O)c1cnc2sc(N3CCCC3)nn2c1=O	n	x	x	n	x	n
CC1=C(CO)C(=O)OC([C@@H](C)C2CC[C@H]3C4C[C@H]5O[C@]56[C@@H](O)C=CC(=O)[C@]6(C)C4CC[C@]23C)C1 (stereo partly specified)	u	5.01µM	n	n	x	n
COc1ccc(O)c(N)c1	4.47µM	n	u	11.2µM	x	12.6µM[quencher]
COc1cccc(NC(=O)Cn2c(=O)n(-c3ccc(Cl)cc3)c(=O)c3sc4ccccc4c32)c1	n	x	x	u	x	n
CCOc1ccccc1/C=C/c1onc(C)c1S(=O)(=O)N1CCC(C(=O)N2CCCCC2)CC1	n	x	x	n	x	n
Cn1c(=O)n(C)c2cc(N3CCCCC3)c(NC(=O)c3ccc(C(C)(C)C)cc3)cc21	n	x	x	n	x	n
CCCOc1ccc(-c2nonc2NC(=O)c2oc3ccc(Cl)cc3c2C)cc1OCCC	n	x	x	n	x	n
